Structures are written as SMILES. The panel holds about 83,000 compounds, 20% with a hit somewhere; the sample as a whole holds those more often.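 In brief: 96-well plates, 48 h treatment, single concentration, percent growth endpoint.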 Unmarked numbers belong to inactive results. The source made the active and inactive calls. How the source made its calls: active means growth percent below 10; inactive means the rest.

This experiment relates to MDA-MB-468 breast. The experiment is described as follows: NCI-60 one-dose screen, 48 h (100 = growth as untreated, 0 = no growth, -100 = all killed). The note with it: 10 µM unless noted.

Regarding `COc1cc(NC(=O)CCSc2nc3ccccc3c(=O)n2CCc2ccccn2)cc(OC)c1OC`, the growth was 91.8%. The figure for `COc1cc(CN(CCC(O)N2CCCC2=O)Cc2ccc3c(c2)OCO3)cc(OC)c1OC` (stereo not given) is 119%; for `CC1=NN(c2cccc(Cl)c2)C(=O)/C1=C\c1cn(CC(O)CN2CCCCC2)c2ccccc12` (stereo not given) it is 23.7%; for `COc1cc2nc3cc([N+](=O)[O-])ccc3c(NCCNCC(C)(C)O)c2cc1OC` it is -37.5% (active). For `O=Cc1ccc(Cl)c(Cl)c1`, the growth was 119%. In the case of `CC1(C)C2CC1C1(/C=N/NC(N)=S)C(C2)C(C#N)(C#N)C1(C#N)C#N` (stereo not given), the growth was 76.6%. As to `COC(=O)C1=C(C(=O)ONCCN(C)C)C2C=CC1(C(Cc1ccccc1)Nc1ccc(F)cc1)O2` (stereo not given), the growth is 75.3%. For `CSc1nn(-c2ccccc2)c2ncnc(Oc3ccc(C)cc3)c12`, the growth was 93.2%. In the case of `O=C(NNc1ccccc1)C1CCCN1` (stereo not given) it was 81%; in that of `O=c1oc2c(cnc3ccccc32)cc1-c1cccs1`, 107%. Regarding `Cc1[nH]c(=S)[nH]c(=O)c1C`, the growth was 112%.

For `CC(Nc1ncnc2ccc(-c3cnc(N)nc3)cc12)c1ccccc1` (stereo not given), the growth is -28.6% (active). As to `O=c1[nH]c(-c2ccccn2)nc2sc3c(c12)CCCCC3`, the growth is 50%. `COC(=O)CCCNS(=O)(=O)c1cc(C(=O)Nc2ccc(NC(=O)c3cc(S(=O)(=O)NCCCC(=O)OC)c(O)c(O)c3O)cc2)c(O)c(O)c1O`: the growth was 98.7%. In the case of `CCNC(=O)Oc1ccc(/C(=C(\C)c2ccccc2)c2ccc(OCCN(CC)CC)cc2)cc1`, the growth was 79.3%. The figure for `N=C1CC(=O)NN1C(=O)CSc1nc2sc3c(c2c(=O)n1-c1ccc(Cl)cc1)CCCC3` is 106%; for `CC(=O)n1nc(C(=O)OC(C)C)c2cc(C)c(C)cc21` it is 92.9%.

In the case of `CCc1n(Cc2ccc3ccccc3c2)c2ccccc2[n+]1Cc1ccc2ccccc2c1`, the growth was 5.98% (active).

Turning to `Clc1ccc(N/N=c2/oc3ccccc3cc2-c2cc3ccccc3[nH]2)cc1`, the growth is 59.8%. For `C=CCc1cc(OC)c(O)c(OC)c1`, the growth was 112%. In the case of `CC1CCN(CCOc2ccc(CNc3ccc4nc(CCC5CCCCC5)[nH]c4c3)cc2)CC1` it was 14.2%; in that of `O=C1/C(=C\c2cn(-c3ccccc3)nc2-c2ccc(-c3cccs3)cc2)CCc2ccccc21`, 36.1%; in that of `O=C(CCN1CCCC1)Nc1ccc2c(Nc3ccc(F)cc3)c3ccccc3nc2c1`, -66.6% (active). In the case of `CCCS(=O)(=O)Nc1ccc(F)c(C(=O)c2c[nH]c3ncc(-c4ccc(Cl)cc4)cc23)c1F` it was 39.3%; in that of `COc1ccc(CCN2C(=O)CSC2=S)cc1OC`, -2.77% (active); in that of `CN(Cc1ccccc1)Cc1ccccc1`, 92.1%. In the case of `COc1ccc(/C(C)=C(\c2ccc(OCCN3CCOCC3)cc2)c2ccc(OC(=O)C3CCCCC3)cc2)cc1`, the growth was 116%. With `COc1cc(-c2nn(-c3ccc(Br)cc3)cc2CO)ccc1O`, the growth is 96.1%. As for `COc1cc(C2NC(c3ccc(Cl)cc3)C(C)C(=NC(=O)c3cnccn3)C2C)cc(OC)c1OC` (stereo not given), the growth was 91.6%. Regarding `O=C(CN1CCNCC1)N1CCOCC1`, the growth was 117%. In the case of `O=C(CN1CCN(C(=O)c2ccccc2)CC1)Nc1ccccc1SCc1ccccc1`, the growth was 56.4%. The figure for `COc1ccc2c(O)cc3c(c2c1)[C@H](CCl)CN3C(=O)c1cc2cc(NC(=O)CCN3CCOCC3)ccc2[se]1` is -25.3% (active); for `CCCCCCCCCCCCS(=O)CC(C)O` (stereo not given) it is 106%; for `CC(C)c1cc(C(C)C)c(S(=O)(=O)Oc2ccc(NC(=O)c3ccc(Cl)cc3)cc2)c(C(C)C)c1` it is 8.01% (active). For the compound `Cc1cc(O)c(C(C)C)cc1Cl`, the growth is 114%.

Regarding `c1csc(C2=NN3C(C2)c2ccccc2OC3c2ccncc2)c1` (stereo not given), the growth is 103%. In the case of `Cc1cc2c(-c3nc4ccccn4c3NC3CCCCC3)c(O)c(O)cc2c(O)c1-c1c(C)cc2c(-c3nc4ccccn4c3NC3CCCCC3)c(O)c(O)cc2c1O` it was 13.9%; in that of `COC(=O)[C@H]1Cc2c([nH]c3ccccc23)[C@@H](c2cccs2)N1`, 101%; in that of `COc1ccc2nc(Cl)c(/C=C/C(=O)c3ccc(NC(=O)CSc4nnc(-c5ccc(Cl)c(Cl)c5)n4-c4ccccc4)cc3)cc2c1`, 98.2%. Consider `Cc1ccc(NC(=O)c2ccc(CN3CC[C@H](N(C)C)C3)c(C(F)(F)F)c2)cc1Nc1nccc(-c2cncnc2)n1`, for which the growth was -36.5% (active).

(Values after PubChem BioAssay (NCI).)
